PubChem BioAssay (NCATS)
Records with an inconclusive call do not appear. A call without a number means that no potency is given here. Calls of active or inactive are those of the source. Calls come from the whole dose curve; as a rule, active = well fitted cell-killing curve with a large enough effect; inconclusive = small, poorly fitted or top-dose-only effect; inactive = flat fitted curve, though single readings scatter.

Assay: Cell Viability - LYMP2-016 (AID 984); note: nearly all actives have a fitted effect of over 55% in size
Details: LYMP2-016 lymphoblastoid cell viability, qHTS; series mostly up to 92.2 µM
Text: NIH Chemical Genomics Center [NCGC]
NIH Molecular Libraries Screening Centers Network [MLSCN]
National Institutes of Environmental Health Sciences [NIEHS]
National Toxicology Program [NTP]
We have developed a 1536-well cell-based assay for quantitative high throughput screening (qHTS) against a number of cell lines to determine in vitro cytotoxicity of small molecules. This particular assay uses a human lymphoblastoid cell line (LYMP2-016) purchased from Coriell Institute for Medical Research.
NCGC Assay Protocol Summary:
The CellTiter-Glo luminescent cell viability assay (Promega) is a homogeneous method to measure the number of viable cells in culture. The end point readout of this assay is based on quantitation of intracellular ATP, an indicator of metabolic activity, using the luciferase reaction. Luciferase catalyzes the oxidation of beetle Luciferin to oxyluciferin and light in the presence of ATP. The luminescent signal is proportional to amount of ATP present.
Using the CellTiter-Glo luminescent cell viability assay, the amount of cellular ATP was measured in the lymphoblastoid cell line with complete culture medium following compound treatment for 24 hours. The assay was performed in opaque white Kalypsys 1536-well plates. In the screen, tetraoctylammonium bromide was used as positive control. Library compounds were measured for their ability to cause acute toxicity in the cell line, as reflected by a decrease in intracellular ATP levels, in a concentration-dependent manner. […] AC50 values were determined from concentration-response data modeled with the standard Hill equation.
qHTS protocol for CellTiter Glo lymphoblastoid cellular assay
[Step] [Parameter] [Value] [Description]
1. Reagent; 5 uL; 2500 lymphoblastoid cells/well
2. Time; 5 hr; 37 C incubation
4. Controls; 23 nL; Tetraoctylammonium bromide 6.4pM to 92 uM
5. Time; 24 hr; 37 C incubation
6. Reagent; 5 uL; CellTiter Glo reagent
7. Time; 30 min; Room Temperature
8. Detection; Luminescence; Viewlux plate reader
Keywords: cell viability, cytotoxicity, lymphoblastoid cell line, luminescence, NTPHTS, NTPHTS_NCGC, NIEHS, DSSTox, MLSMR, MLSCN, NIH Roadmap, qHTS, NCGC
Potency is the fitted concentration of half-maximal effect.

Compound	Potency
O=C1OC2(c3cc(Br)c(O)c(Br)c3Oc3c2cc(Br)c(O)c3Br)c2c(Cl)c(Cl)c(Cl)c(Cl)c21	inactive
Cc1cc(Nc2ccc(O)cc2)ccc1N	50.1 µM (active)
Nc1ccc2cc3ccccc3cc2c1	inactive
c1ccc2c(c1)ccc1cc3c(ccc4ccccc43)cc12	inactive
CCC(C)Nc1ccc(NC(C)CC)cc1 (configuration not stated)	5.01 µM (active)
CNc1ccc(O)cc1	7.94 µM (active)
O=[N+]([O-])c1cc([N+](=O)[O-])c2ccc(S(=O)(=O)O)cc2c1O	inactive
Cc1cc(O)c(C(C)(C)C)cc1Sc1cc(C(C)(C)C)c(O)cc1C	50.1 µM (active)
CN(C)c1ccc(C2(c3ccc(N(C)C)cc3)OC(=O)c3cc(N(C)C)ccc32)cc1	inactive
O=C1OC(O)C(C(Cl)Cl)=C1Cl (configuration not stated)	25.1 µM (active)
CCCCCCCC[N+](CCCCCCCC)(CCCCCCCC)CCCCCCCC	5.01 µM (active)
CC(=O)Nc1ccc(C(=O)CCl)cc1	7.94 µM (active)
c1ccc2c(c1)-c1cccc3c1c-2cc1ccccc13	inactive
Cc1cccc(O)c1C	inactive
C=CC(=O)OCCOCCOC(=O)C=C	20 µM (active)
O=C(/C=C/c1ccc(O)c(O)c1)OC1C[C@](O)(C(=O)O)C[C@@H](O)[C@H]1O (some centres not stated)	inactive
C=C(C)c1ccccc1	inactive
CN1[C@H]2CC(OC(=O)[C@H](CO)c3ccccc3)C[C@H]1[C@H]1O[C@H]12 (some centres not stated)	inactive
O=C(OCC(COC(=O)c1ccccc1)(COC(=O)c1ccccc1)COC(=O)c1ccccc1)c1ccccc1	inactive
CCCCCC/C(C=O)=C\c1ccccc1	inactive
O=C=Nc1ccc(Cc2ccc(N=C=O)cc2)cc1	inactive
O=Cc1ccc(Cl)c(Cl)c1	inactive
